# Data: PubChem BioAssay (NCI)
# Compounds without any hit were thinned out: in the full panel of roughly 79,000, 15% have a hit. Values without a mark were called inactive. The source made the active and inactive calls. Cut-off read from the data, not from the text of the source: active = growth inhibition above about 70%; inactive = the rest. Where a SMILES comes first, the peptide text is derived from it. [ ]: non-standard residue; d: D form. The star is where a group is joined. ξ: configuration not given here. Bz = O=C(c1ccccc1)*; Bn = c1ccc(C*)cc1; ξC = NC(CS)C(=O)O
# Key:
# [1] = NCI Yeast Anticancer Drug Screen. Data for the rad50 strain (AID 155);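 note: 0% = growth of vehicle-only cultures of the same strain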; details: S. cerevisiae rad50 strain growth inhibition; at 50.0 µM; active compounds read high
# Procedure, shortened: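 Compounds were tested on a yeast strain with an engineered DNA damage repair alteration; the reported value is growth inhibition normalised to vehicle treatment.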
# [2] = NCI Yeast Anticancer Drug Screen. Data for the mec2-1 strain (AID 157); details: S. cerevisiae mec2-1 strain, at 50.0 µM, active compounds read high
# Procedure, shortened: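 mec2-1 yeast strain, carrying an alteration in DNA damage repair or cell cycle control, was exposed to compounds; growth inhibition was measured relative to vehicle-treated controls.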
# [3] = NCI Yeast Anticancer Drug Screen. Data for the sgs1 mgt1 strain (AID 161);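 note: 0% = growth of cultures given vehicle only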; details: S. cerevisiae sgs1 mgt1 strain, at 50.0 µM, active compounds read high
# Procedure, shortened: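 This yeast growth screen uses a strain with defined DNA-repair lesions; compound-treated growth is compared with vehicle-treated growth.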
# [4] = NCI Yeast Anticancer Drug Screen. Data for the cln2 rad14 strain (AID 165);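 note: 0% = growth equal to vehicle treated cultures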; details: S. cerevisiae cln2 rad14 strain, at 50.0 µM, active compounds read high
# Procedure, shortened: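 Yeast carrying cln2 and rad14 alterations (cell cycle control and DNA damage repair) were exposed to compounds. Growth inhibition was measured against vehicle-treated controls.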
# [5] = NCI Yeast Anticancer Drug Screen. Data for the bub3 strain (AID 167); details: S. cerevisiae bub3 mutant strain, at 50.0 µM, active compounds read high
# Procedure, shortened: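 Growth of a checkpoint-deficient yeast mutant is measured after compound exposure. Values represent inhibition relative to vehicle.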
# [6] = NCI Yeast Anticancer Drug Screen. Data for the mlh1 rad18 strain (AID 175); details: S. cerevisiae mlh1 rad18 strain growth inhibition; at 50.0 µM; active compounds read high
# Procedure, shortened: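 Growth inhibition of the yeast strain was measured after compound exposure and expressed relative to vehicle-treated controls. The strain carries defined defects in DNA damage repair.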
SMILES,growth inhibition [1] [%],growth inhibition [2] [%],growth inhibition [3],growth inhibition [4] [%],growth inhibition [5] [%],growth inhibition [6]
CCCCCCCCCCCCCCCCCCS,-1.15,-25.3,-7.85%,-14.7,8.3,-5.7%
CC1C=CC(C)c2c(-c3ccccc3)oc(-c3ccccc3)c21 (stereo unspecified),17,8.6,-1.5%,-2.6,-0.4,9.7%
Clc1ccccc1CN1COc2c(ccc3ccccc23)C1,35.5,14.3,32.6%,19.6,25.5,22.6%
O=C(O)c1ccc(/C=N/NC(=O)C(O)(c2ccccc2)c2ccccc2)cc1,8.3,-21.9,-18.9%,11.7,-10.4,-9.65%
COc1cc(OC)c(NC(=O)NC(C)(C)C)cc1Cl,-3.35,9.4,17.1%,-2.5,18.6,23.4%
COc1ccc(C(=O)C(C)C(O)C(=O)O)c(O)c1C (stereo unspecified),8.15,14.9,-1.25%,2,-16.5,9.15%
CN(C(=N)N)c1ccc(C(=O)Oc2ccc([N+](=O)[O-])cc2)cc1,14.8,12.8,29.6%,1.35,15.1,17.1%
CC(=O)Nc1ccc(C(=O)NN2C(=O)C(Cl)C2c2ccc(Cl)cc2)cc1 (stereo unspecified),-50.3,-32.3,-42.8%,-27.3,-28.9,-43.5%
O=C(NC1C2CC3CC(C2)CC1C3)c1ccncn1 (stereo unspecified),25.1,4.75,17.8%,38,13.2,26.2%
N#CC(C(=O)C(N)=O)c1ccccc1Cl (stereo unspecified),-13.5,-26.8,-6.8%,-0.7,-12.2,-17.3%
C=CC12CCCCC1C(NC)Cc1ccc(OC)c(O)c12 (stereo unspecified),4.25,-1.65,6.9%,1.8,4.9,-6.9%
O=[N+]([O-])c1ccc(N/N=C2\CCC3CC23)c([N+](=O)[O-])c1 (stereo unspecified),1,-15.2,-2.15%,-1.35,-0.55,-21.9%
O=C1Oc2ccccc2C(=O)C1=Ic1ccccc1,31.3,52.9,73.6% (active),51.3,38,56%
Cc1nc2ccc(S(=O)(=O)Nc3ccccn3)cc2c(=O)n1NS(=O)(=O)c1ccccn1,42.6,12.1,12%,22.8,-14.2,26.4%
CO/N=C(\C([O-])=N\[n+]1cnn(CC(=O)OC(C)(C)C)c1)c1csc(NC(c2ccccc2)(c2ccccc2)c2ccccc2)n1,39.5,0.75,11.1%,8.3,15.3,-10.1%
CNC1C(CO)OC(n2cnc3c(=O)[nH]cnc32)C1O (stereo unspecified),12.2,-6.45,-11.4%,-9.1,-9.2,13.6%
COCC1(c2ccccc2)NC(=O)N(C)C1=O (stereo unspecified),-3.05,-2.15,-1.35%,-9.15,-7.35,-2%
C=C(C)C(=O)OCCN(CC)CC,33.9,-4.15,17.7%,23.6,11.4,23.5%
NCCCOCCO,-2.9,-0.5,-8.4%,8.3,16.4,4.35%
CCCCCCCCCCCCOc1ccc(F)cc1C,6,-1.15,0.45%,4.6,10.7,13.4%
c1cc[n+](Cc2ccc3ccccc3n2)cc1,-0.95,-5.5,-5.85%,-27.4,-2.2,28.9%

SMILES,growth inhibition [1] [%],growth inhibition [2] [%],growth inhibition [3],growth inhibition [4] [%],growth inhibition [5] [%],growth inhibition [6]
O=C(C[n+]1ccccc1)N/N=C(/CCC(=O)N(Cc1ccccc1)Cc1ccccc1)CC(=O)c1ccccc1,-21.1,-21.8,-38%,0.85,-26.6,-21.8%
O=C(O)CSc1ccccc1,39.5,18.4,17.8%,13.3,20.6,0.15%
CC1C(O)CC2(C(C)C)CC12 (stereo unspecified),4.85,-0.25,-8.7%,12.3,-18.1,-10.4%
CC1CCN(C(c2ccccc2)c2ccc3ccccc3c2O)CC1 (stereo unspecified),51.8,42.2,55.4%,-6.8,33.6,75% (active)
O=C(O)/C(=C\c1cccc(O)c1)c1ccccc1,-19.4,-30.4,-16.4%,-6.65,-3.2,-6%
Nc1cccc([N+](=O)[O-])c1O,4.75,2.45,12.7%,9.75,5.4,12.4%
O=S(=O)([O-])c1ccc(N=Cc2ccccc2[O-])cc1.O=S(=O)([O-])c1ccc(N=Cc2ccccc2[O-])cc1.[Co+2],16.6,2.25,-15.2%,23.4,9.25,-9.65%
O=c1oc2ccccc2cc1F,16.4,7.2,-9.75%,5.3,16.9,21.4%
N#Cc1ccccc1/C=N/O,0.15,-6.55,-8.75%,0.95,-18.4,-14.1%
CC(=O)Nc1ccccc1N,15.4,14.9,-2.85%,4.6,-14.3,14.5%
CC1(C)CCCOc2cccc(c2)OCCCC(C)(C)C1=O,14.5,-1.7,-9.05%,27.1,28.8,25.9%
CCN(c1ccc(Br)cc1)c1ccc(Br)cc1,-14.2,-20.1,-23.2%,-7.75,3.75,7.55%
Nc1cc(C(Br)(Br)Br)nc2ccccc12,17.4,7.45,16.8%,-0.2,-11,31.8%
O=C(O)c1cocc1C(=O)O,3.2,-3.4,-13.6%,-14.8,-2.65,-3.95%
O=C(O)CSc1n[nH]c(-c2ccccc2O)n1,-1.1,2.5,17.8%,17.5,9.6,7.25%
CN(C)N=Nc1c(F)cccc1F,-5.85,-13.8,-28.6%,20.4,8.9,0.65%
CC(CC(=O)O)C(C)C(=O)O (stereo unspecified),-7.9,-4.45,-6.4%,-7.7,0.5,-13.4%
O=C(CNC(=O)c1ccccc1)NC(CSCc1ccccc1)C(=O)O (stereo unspecified) (Bz-Gly-[ξC](Bn)-OH),-12.4,5.55,-28.8%,-19.1,-34.2,-1.3%
Cc1ccc(N=Nc2ccc(N(C)C)cc2)cc1,18.6,-8.05,-16.6%,-51.6,-6.2,14.7%
CCCCOC(=O)c1ccc(OCCCC)cc1,23.6,19.6,16.6%,13.2,10.5,17.8%
